# In PubChem BioAssay AID686978 (National Center for Advancing Translational Sciences (NCATS), 2013):
# Screen size: about 420,000 compounds; about 64,000 (15%) were called active. Another 27% or so got no clear call; they are omitted. The call rests on the fitted dose curve; in most records, active means well fitted inhibition curve with a large enough effect; inconclusive means small, poorly fitted or top-dose-only effect; inactive means flat fitted curve, though single readings scatter. Only a sample is shown. Where a call stands in place of a potency, no number is given.
# Assay: qHTS for Inhibitors of human tyrosyl-DNA phosphodiesterase 1 (TDP1): qHTS in cells in absence of CPT; further: nearly all actives have a fitted effect of over 55% in size
# Settings: DT40 Tdp1-/- hTDP1 cells, no CPT, ATP luminescence, 48 h; activity change, negative = growth inhibition: at 46.2 µM (top of the series)
# In short: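 Readout: luminescence from CellTiter-Glo after 30 min in the dark at RT. Cells: DT40 Tdp1-/- with stable hTDP1, 400/well. Exposure: compounds alone, ≥48 hr, 37 °C.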
# Potency means the concentration at half of the fitted maximal effect.
row,Structure (SMILES),Potency
1,CC(=O)c1ccc(NC(=O)COc2ccccc2-c2nc(-c3ccccc3)no2)cc1,inactive
2,CCc1ccc(-c2cc(C)no2)cc1S(=O)(=O)NCCc1ccc(S(N)(=O)=O)cc1,inactive
3,Cc1ccc(C(=O)O/N=C(\N)c2ccccn2)cc1Cl,inactive
4,Cc1cc(NC(=O)C(C)N2C(=O)c3ccccc3S2(=O)=O)no1 (centres undefined),inactive
5,COc1cccc(NC(=O)CCNS(=O)(=O)c2ccc3c(c2)oc(=O)n3C)c1,inactive
6,CC(=O)N1CCN(CC(C)(C)NS(=O)(=O)c2ccc(C)cc2)CC1,inactive
7,CCOC(=O)c1c(C)[nH]c(C(=O)NCCN2CCOCC2)c1C,inactive
8,Cc1ccnc(SCCn2c(Br)nc3c2c(=O)[nH]c(=O)n3C)n1,inactive
9,O=C(COC(=O)C1CCN(S(=O)(=O)c2ccc3c(c2)OCCO3)CC1)Nc1ccccc1OC(F)F,inactive
10,O=S(=O)(Cc1cc(Cl)nc(-c2cccnc2)n1)c1ccccc1,inactive
11,Cc1cc(C(=O)CC#N)c(C)n1-c1c(C)n(C)n(-c2ccccc2)c1=O,inactive
12,O=C(Nc1nnc(-c2ccc(F)cc2)s1)c1c(F)cccc1Cl,inactive
13,CC(C)(C)NC(=O)NC(=O)COC(=O)C1(C)CC1(Cl)Cl (centres undefined),inactive
14,Cc1nn(Cc2ccc(F)cc2)c(C)c1NC(=O)c1cc(CC(C)C)on1,20.6 µM (active)
15,Cc1ccc(CSc2nc(-c3ccccc3)c(C#N)c(=O)[nH]2)cc1,inactive
16,Cc1cc(C)c(C#N)c(SCC(=O)NN2CC(=O)N(c3ccccc3F)CC2=O)n1,inactive
17,O=C(COC(=O)Cc1ccc(Br)cc1)Nc1ccc(N2CCOCC2)cc1,inactive
18,N#Cc1cccc(Nc2c3c(nc4ccccc24)CCCC3)c1,25.9 µM (active)
19,CCC(=O)c1c[nH]c(C(=O)NCC2CCCO2)c1 (centres undefined),inactive
20,Cc1ccc(NS(=O)(=O)c2ccc(F)cc2)nc1,inactive
21,Cc1nc2ccccc2nc1N/N=C/c1ccc(O)cc1O,4.11 µM (active)
22,CSCCC(NC(=O)c1ccco1)C(=O)Nc1cc(C)ccn1 (centres undefined),inactive
23,O=C(CN1CCC(O)(c2cccc(C(F)(F)F)c2)CC1)NCCc1ccccc1,11.6 µM (active)
24,CC1CN(C(=O)CCC(=O)NCc2cccnc2)c2ccccc2O1 (centres undefined),inactive
25,O=C(NCCN1CCOCC1)c1ccc2c(c1)ncn2C1CCCC1,inactive
26,CCOC(=O)C1CCc2nc3ccccc3c(=O)n21 (centres undefined),inactive

row,Structure (SMILES),Potency
1,COc1cccc(CC2(CO)CCN(Cc3cnc(-c4cccc(C)c4)nc3)CC2)c1,20.6 µM (active)
2,COc1ccc(C)cc1NC(=S)Nc1ccccc1SC,inactive
3,CC1(C)CC(=O)C(C=NCCC2=CCCCC2)=C(O)C1,inactive
4,O=S(=O)(NCc1cccnc1)c1ccc(Cl)nc1,inactive
5,O=C(CSc1nc(C2CC2)nc2ccccc12)Nc1ccc2c(c1)OCCO2,20.6 µM (active)
6,Cc1cc(C(=O)OCC(=O)Nc2ccccc2Cl)c(C)o1,inactive
7,O=C(NC1CCCC1)C(c1ccc(N2CCOCC2)cc1)N(C(=O)c1ccco1)c1ccccc1F (centres undefined),inactive
8,O=C(O)c1cccc(S(=O)(=O)N2CC=C(c3ccccc3)CC2)c1,inactive
9,Cc1ccccc1NC(=O)COc1cccc2c1CCNC2=O,inactive
10,O=C(CCc1ccc(S(=O)(=O)N2CCOCC2)cc1)NN=C1CCCCCCC1,inactive
11,Cn1c(-c2ccc(C(=O)c3ccccc3)s2)nc2ccccc21,inactive
12,O=C(COc1ccccc1)N1CCc2ccccc2C1,inactive
13,C/C=C\C=C\C(=O)N1CC2(CC(c3cccc(NC(=O)/C(C)=C\C)c3)=NO2)C[C@H]1C(N)=O (some centres undefined),inactive
14,NS(=O)(=O)c1ccc(CCNC(=S)Nc2ccc(S(N)(=O)=O)cc2)cc1,inactive
15,Cn1c2c(c(=O)n(C)c1=O)CN(Cc1ccco1)CN2,inactive
16,O=C(NCc1ccccc1Cl)C1CCCO1 (centres undefined),inactive
17,O=C(O)c1ccc2c(c1)C(=O)N(c1ccc(/C=C/C(=O)c3ccccc3)cc1)C2=O,inactive
18,CCN(CC)N=Nc1cccc(NC(C)=O)c1,3.26 µM (active)
19,O=[N+]([O-])c1ccccc1/C=C/CN1CCC(O)CC1,inactive
20,COc1ccc2nc(N3CCN(C(=O)c4ccc([N+](=O)[O-])o4)CC3)sc2c1,20.6 µM (active)
21,CC(C)OC(=O)CC(=O)CC(O)c1cccc([N+](=O)[O-])c1 (centres undefined),inactive
22,COc1cc(C(=O)NC(=S)NCc2ccco2)cc(OC)c1OC,20.6 µM (active)
23,Cc1ccc(O/C=C2\OC(=O)c3ccccc32)cc1,inactive
24,CC(NC(=O)c1ccccc1SCC(=O)N1CCCC1)c1ccccc1 (centres undefined),inactive
25,O=C(CSc1nc2ccccc2[nH]1)Nc1nc(-c2ccccc2)c(-c2ccccc2)o1,inactive
26,CC(C)(C)OC(=O)N(Cc1ccccc1)Cc1ccc(OCc2cccc(NC(=O)c3ccccc3)c2)cc1,18.4 µM (active)

row,Structure (SMILES),Potency
1,C=CCSc1nc(Cc2ccc(Cl)cc2)nc2ccccc12,inactive
2,O=C(COC(=O)c1ccc(F)c(S(=O)(=O)N2CCOCC2)c1)NCc1ccc2c(c1)OCO2,inactive
3,CC(=O)Nc1ccc(N2C(=O)C3C4C=CC(CC4)C3C2=O)cc1 (centres undefined),inactive
4,COc1ccccc1C(=O)NCCC(=O)NN1C(=O)NC2(CCCCC2)C1=O,inactive
5,COCCn1c(=O)[nH]c2cc(C(=O)NCc3cccnc3)ccc2c1=O,inactive
6,CC(=O)NC(CC(=O)Nc1ccc(S(=O)(=O)N2CCOCC2)cc1)c1ccccc1 (centres undefined),inactive
7,COc1ccc(OC)c(NC(=O)CC(Cc2ccccc2OC)C(=O)O)c1 (centres undefined),11.2 µM (active)
8,COc1ccc(S(=O)(=O)NCCSc2nnnn2-c2ccccc2)cc1,inactive
9,COc1ccc(-c2c3c(=O)n(C)c(=O)n(C)c3cn2NC(C)=O)cc1,inactive
10,O=C1CCC(=O)N1CCC(=O)N(C(=O)NC1CCCCC1)C1CCCCC1,inactive
11,COc1ccc(NC(=O)CCNC(=O)Cn2ccc3ccccc3c2=O)c(OC)c1,inactive
12,Cc1cc(NC(=O)CCC(=O)N(c2ccccc2)C(C(=O)NC2CCCC2)c2ccncc2)no1 (centres undefined),inactive
13,CCc1ccccc1NC(=O)CSc1nnc([C@@H](NC(=O)OC(C)(C)C)C(C)CC)o1 (some centres undefined),inactive
14,COC(=O)C1C(=O)NCC1c1ccc(C)cc1 (centres undefined),inactive
15,Cc1c(Cl)cccc1NC(=S)NCC(O)c1ccccc1 (centres undefined),inactive
16,CC[C@]12c3[nH]c4cc(CCC(=O)N(C)C)ccc4c3CCN1C(=O)[C@@H](CC(=O)NCCCn1ccnc1)C[C@@H]2C(=O)N1CCN(C(=O)C2CC2)CC1,inactive
17,NS(=O)(=O)c1ccc(NC(=O)CSc2nnc3c(n2)[nH]c2ccccc23)cc1,inactive
18,CC[n+]1cc(C)ccc1/C=C/c1ccc(N(C)C)cc1,0.0259 µM (active)
19,CCCCn1c(=S)[nH]c2ncccc2c1=O,inactive
20,O=c1c2[nH]c3ccc(Cl)cc3c2ncn1Cc1ccccn1,inactive
21,COc1ccc(Nc2ncc(C(=O)Nc3cc(C)ccc3OC)c3ccccc23)cc1,23.1 µM (active)
22,O=C(CSc1ccccn1)N1CCN(S(=O)(=O)c2ccc(Cl)cc2)CC1,inactive
23,CC(C)c1ccc(NC(=S)NC2CC3C=CC2C3)cc1 (centres undefined),29.1 µM (active)
24,CCCc1cc(=O)[nH]c(SCC(=O)Nc2sc3c(c2C#N)CCCC3)n1,inactive
25,COc1ccc(CNC(=O)C2CC(c3ccc(C(F)(F)F)cc3)=NO2)cc1 (centres undefined),11.6 µM (active)
26,COC(=O)c1cccc(N2C(=O)C3C4C=CC(CC4)C3C2=O)c1 (centres undefined),inactive

row,Structure (SMILES),Potency
1,COc1ccc(OC)c(Nc2nc3ccccc3n3cnnc23)c1,inactive
2,COc1ccc(NS(=O)(=O)c2cc3c(cc2C)N(C(C)=O)CCO3)cc1,inactive
3,CCN(CC)c1cc(NC2CCCCC2)c2c3c(onc13)-c1ccccc1C2=O,18.4 µM (active)
4,CC(=O)Nc1cc(-c2ccccc2F)cn2c(-c3cccc(C(F)(F)F)c3)cnc12,0.326 µM (active)
5,CCOC(=O)CSc1nc2sc3c(c2c(=O)[nH]1)CC(C)(C)OC3,inactive
6,C[C@H](CO)N1C[C@H](C)[C@@H](CN(C)S(=O)(=O)c2ccc(F)cc2)Oc2ccc(NC(=O)CCC(F)(F)F)cc2C1=O,inactive
7,COc1ccc2oc(C(=O)NCC(Cc3ccccc3)N(C)C)c(C)c2c1 (centres undefined),inactive
8,CCN(CC)c1ccc([N+](=O)[O-])cc1C(=O)O,inactive
9,CC(C)CCn1c(=O)c2c(nc3n2CCCN3Cc2ccccc2)n(C)c1=O,20.6 µM (active)
10,N/C(=N\OC(=O)Nc1ccccc1)c1ccno1,inactive
11,COc1ccc(-c2[nH]nc3c2C(c2ccncc2)C(C#N)=C(N)O3)cc1 (centres undefined),inactive
12,C/C(Cn1nnc2ccccc21)=N\OC(=O)c1cc(F)c(F)cc1Cl,inactive
13,Cc1nn(C)cc1S(=O)(=O)N1CCN(c2ccc(F)cc2)CC1,inactive
14,Cc1ccc(CNC(=O)CN2CCN(Cc3ccc(Cl)cc3)C2=O)cc1,inactive
15,O=C(Nc1ccnn1C1CCN(C/C=C/c2ccc(F)cc2)CC1)C1CCCC1,inactive
16,Cc1ccc(C)c(S(=O)(=O)n2nc(C)c(S(=O)(=O)N3CCC(C)CC3)c2C)c1,inactive
17,Cc1ccc(CNC(=O)CCCNC(=O)c2ccc(Cl)cc2)n1C,inactive
18,COc1ccc(CN2CCC(c3nc4ccc(Cl)cc4[nH]3)CC2)cc1,20.6 µM (active)
19,O=C(CCCn1c(=O)c2sccc2n(CC(=O)NCC2CCCO2)c1=O)NCc1ccco1 (centres undefined),inactive
20,O=c1c(/C=N/O)coc2ccc(Cl)cc12,inactive
21,O=C(CCN1CCCCC1)N=Nc1c(O)[nH]c2ccccc12,23.1 µM (active)
22,O=C(N/N=C\c1cccc(Br)c1)c1ccccc1-n1cccc1,inactive
23,O=C(O)c1cc(S(=O)(=O)N(Cc2ccccc2)c2ccccc2)ccc1Cl,inactive
24,CSc1nc(N(C)NC(=O)c2cccc(C)c2)c2ccccc2n1,0.0146 µM (active)
25,Cc1csc2nc(COc3ccc(NC(=O)COc4ccccc4)cc3)cc(=O)n12,inactive
26,CCc1noc(C)c1C(=O)N1CCCC(N2CCN(c3ccc(F)cc3)CC2)C1 (centres undefined),inactive
